Measurements as given in PubChem BioAssay (Tox21).
Inconclusive results are not listed. Calls of active or inactive are those of the source. The call rests on the fitted dose curve; in most records, active means well fitted cell-killing curve with a large enough effect in the repeat runs; inconclusive means weak or mixed curves; inactive means flat fitted curve, though single readings scatter.

Assay: qHTS RealTime-Glo MT Cell Viability Assay in HepG2 cells - 24 hour (AID 1224867); further: nearly all actives have a fitted effect of over 50% in size
Conditions: RealTime-Glo luminescence; series mostly up to 76.8 µM; activity change, negative = cytotoxicity: at the top concentration
Description: U.S. Tox21 Program National Center for Advancing Translational Sciences [NCATS] NIH Chemical Genomics Center [NCGC] U.S. Environmental Protection Agency [EPA] National Institutes of Environmental Health Sciences [NIEHS] National Toxicology Program [NTP] U.S. Food and Drug Administration [FDA] Tox21 Assay Overview: Measure of cell viability is critical in the cell-base assay. Analysis of cell viability is necessary for the characterization of cell responses to cytotoxic drugs and environmental stress. A RealTime-Glo MT Cell Viability Assay to monitor cell viability in real time of continues cell culture during 40 hours of compound treatment was used to screen Tox21 10K library compounds in HepG2 cells. The RealTime-Glo MT Cell Viability Assay is a nonlytic, homogeneous, bioluminescent method to measure cell viability in real time using a simple, plate-based method. The assay involves adding NanoLuc luciferase and a cell-permeant prosubstrate to cells in culture. Viable cells reduce the proprietary prosubstrate to generate a substrate for NanoLuc luciferase. This substrate diffuses from cells into the surrounding culture medium, where it is rapidly used by the NanoLuc Enzyme to produce a luminescent signal. The signal correlates with the number of viable cells, making the assay well suited for cytotoxicity studies.
Tox21 Assay Protocol Summary: The mixture of HepG2 cell suspension and reagents were dispensed at 600cells/6 ul/well in 1536-well tissue culture treated black solid bottom plates using a Multidrop dispenser. After the assay plates were incubated at a 37 C/5% CO2 incubator for 5 hours, 23 nL of compounds dissolved in DMSO, positive and negative controls was transferred to the assay plate by a pintool work station. The plates were incubated at 37 C for 40 hours. The luminescence intensity were measured at 0h, 8h, 16h, 24h, 32h and 40h time points using ViewLux plate reader during compound treatment.
On the % scale 0 is the no-effect control and ±100 the full control effect; potency means the concentration at half of the fitted maximal effect.

SMILES	activity change, negative = cytotoxicity	Potency
O=[N+]([O-])c1ccc(CO)cc1	3.5% (inactive)	
CCc1cccc(C)c1N(C(=O)CS(=O)(=O)O)C(C)COC (stereo not given)	0.309% (inactive)	
CO[Si](OC)(c1ccccc1)c1ccccc1	-11% (inactive)	
Nc1cc([N+](=O)[O-])cc(Cl)c1O	-4.69% (inactive)	
Oc1ccc(C2(c3ccc(O)c(C4CCCCC4)c3)CCCCC2)cc1C1CCCCC1		34.7 µM (active)
CCCCCCCCCCCCS(=O)(=O)Cl	3.24% [at 15.8 µM] (inactive)	
Nc1ccc2c(S(=O)(=O)O)cccc2c1S(=O)(=O)O	0.962% [at 35.3 µM] (inactive)	
Oc1cccc2c(O)cccc12	-0.0654% (inactive)	
NCc1cccc(C2CCN(C(=O)c3ccc(C#Cc4ccccc4F)o3)CC2)c1		54.9 µM (active)
O=C(O)CN(CCCN(CC(=O)O)CC(=O)O)CC(=O)O	-3.25% [at 15.8 µM] (inactive)	
[Cl][Sc]([Cl])[Cl]	2.8% (inactive)	
O=C(c1ccccc1)c1ccc(Cl)cc1	-5.79% (inactive)	
CN1CCN(CCCN2c3ccccc3Sc3ccc(C(F)(F)F)cc32)CC1		23.9 µM (active)
CC1(C)[C@H]2CC[C@]1(C)C(=O)C2	-0.861% (inactive)	
Cc1c[nH]c(=O)[nH]c1=O	1.63% (inactive)	
Cc1c(Cl)c(=O)oc2cc(O)ccc12	-6.2% (inactive)	
O=C1CCC/C=C\CCCCCCCCCC1	-8.62% (inactive)	
CCCCCN=C(N)N/N=C/c1c[nH]c2ccc(OC)cc12		6.01 µM (active)
CC(=O)[C@]1(O)Cc2c(O)c3c(c(O)c2[C@@H](O[C@H]2C[C@H](N)[C@H](O)[C@H](C)O2)C1)C(=O)c1ccccc1C3=O		6.01 µM (active)
c1ccc(-c2ccccc2-c2ccccc2)cc1	1.29% (inactive)	

SMILES	activity change, negative = cytotoxicity	Potency
CC(CC(C)(C)C)CC(C)(C)CC(C)(C)C (stereo not given)	2.32% [at 35.3 µM] (inactive)	
CCCCCCCCCCCC(=O)Cl	3.84% (inactive)	
C1=CCCC1	6.55% (inactive)	
Cc1cccc(C)c1C	-2.02% (inactive)	
Cc1ccc2nc(-c3ccc(N)cc3)sc2c1S(=O)(=O)O	-6.96% [at 35.3 µM] (inactive)	
CCc1c(C)cc(N)c(CC)c1N	1.19% (inactive)	
COc1c(Br)cc(Br)c(C)c1Br	-11.8% (inactive)	
CC(=O)Nc1ccc(N=Nc2cc(C)ccc2O)cc1	-9.63% (inactive)	
c1ccc(C[P+](c2ccccc2)(c2ccccc2)c2ccccc2)cc1	-28.1% (inactive)	
Clc1ccc2c(Cl)ccnc2c1	2.37% (inactive)	
Cc1ccc(C=O)cc1	-3.22% [at 35.3 µM] (inactive)	
SC1CCCCC1	-1.08% (inactive)	
Nc1cccnc1N	3.89% (inactive)	
c1ccc2c(c1)-c1ccc3ccc4cccc5cc-2c1c3c45	-2.08% [at 35.3 µM] (inactive)	
C1CCSC1	-5.28% (inactive)	
c1ccc(-c2ccc(C(c3ccccc3)n3ccnc3)cc2)cc1 (stereo not given)	-19.5% [at 35.3 µM] (inactive)	
CCCCCCCC/C=C\CCCCCCCC(=O)N(CCO)CCO	-17.9% (inactive)	
C/C(=N\[Si](C)(C)C)O[Si](C)(C)C	2.63% (inactive)	
CCOc1ccc([N+](=O)[O-])cc1	-10.8% (inactive)	
C=C[Si](C)(C)Cl	-0.615% [at 6.97 µM] (inactive)	
